The values that follow come from PubChem BioAssay (Tox21).

Results filed as inconclusive are left out. Values without a mark were called inactive. The source made the active and inactive calls. Unless noted, calls come from the whole dose curve; as a rule, active = well fitted curve in the direction sought with a large enough effect in the repeat runs; inconclusive = weak or mixed curves; inactive = no such curve, though single readings can be large; an effect the other way counts as inactive or inconclusive.

For test [1], the target named is Retinoic acid receptor RXR-alpha (Homo sapiens) (UniProt P19793). Nature of the test: qHTS assay to identify small molecule agonists of the RXR signaling pathway (AID 1159527; calls by dose curve; note: nearly all actives have a fitted effect of over 35% in size). The essentials: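 Agonist-mode beta-lactamase reporter assay: HEK 293T RXR-alpha-UAS-bla cells treated 16 hr at 37 C with compounds, 9-cis retinoic acid as positive control. LiveBLAzer FRET substrate, 405 nm excitation, 460/530 nm emission.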
A general note: qHTS replaces the single test concentration by a dilution series.

A short description of test [2]: qHTS assay to identify small molecule agonists of the RXR signaling pathway - cell viability counter screen (AID 1159529). Note: nearly all actives have a fitted effect of over 50% in size. The essentials:
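CellTiter-Glo luminescence gave viability in the wells also read for beta-lactamase. Cells (RXR-alpha-UAS-bla HEK 293T, 2% charcoal-stripped FBS medium) had 5 hr plating, then 16 hr compound exposure at 37 C; tetraoctyl ammonium bromide served as positive control.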

Test [3] is described as follows: qHTS assay to identify small molecule antagonists of the retinoid acid receptor (RAR) signaling pathway - cell viability counter screen (AID 1159551). Note: nearly all actives have a fitted effect of over 35% in size. The essentials: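 Cells (C3RL4) are plated, incubated overnight, dosed with compound in DMSO, then given retinol at 1 uM final. After 6 h at 37 C, CellTiter-Glo is added and luminescence read following 30 min at room temperature.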

The nature of test [4]: qHTS assay to identify small molecule antagonists of the retinoic acid receptor (RAR) signaling pathway (AID 1159552; note: nearly all actives have a fitted effect of over 50% in size). The gist of the method: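 Luminescent RARE reporter read-out in C3RL4 cells: 6 hr co-treatment at 37 C of test compounds with retinol at 1 uM final. Cells plated overnight beforehand; luciferase reagent incubated 30 min at room temperature before reading.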

Test [5] can be described thus: qHTS assay to identify small molecule agonists of the retinoic acid receptor (RAR) signaling pathway (AID 1159553). Particulars: C3RL4 RARE luciferase reporter, agonist, 6 h; activation: at 73.3 µM (top of the series). The gist of the method: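 Seed C3RL4 reporter cells at 1,000 per well and incubate overnight at 37 C. Add compounds in DMSO, incubate 6 hr. Add luciferase reagent, wait 30 min at room temperature, read luminescence.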

For test [6], the target named is Luciferin 4-monooxygenase (Photinus pyralis) (UniProt P08659). Put plainly: qHTS assay to identify small molecule inhibitors of firefly luciferase (AID 1224835). Note: nearly all actives have a fitted effect of over 25% in size. The essentials:
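Inhibition of purified Photinus luciferase is measured by luminescence. Substrate levels (D-luciferin, ATP) sit at their KM values. Each compound is tested in a concentration series.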

A short description of test [7]: qHTS assay to identify small molecule agonists of the constitutive androstane receptor (CAR) signaling pathway - cell viability counter screen (AID 1224836). Note: nearly all actives have a fitted effect of over 45% in size. The gist of the method: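 Cell viability multiplexed with the CAR agonist screen: CellTiter-Fluor fluorescence after 23 hr at 37 C. HepG2-CYP2B6-hCAR cells got compounds at 15 concentrations with PK11195 at 0.75 uM final.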

The nature of test [8]: qHTS assay to identify small molecule antagonists of the constitutive androstane receptor (CAR) signaling pathway - cell viability counter screen (AID 1224837). Note: nearly all actives have a fitted effect of over 45% in size. The essentials: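 Viability was measured with CellTiter-Fluor in a HepG2 line carrying stably transfected hCAR and a CYP2B6-2.2kb construct. Cells were exposed for 23 hr at 37 C to 15 compound concentrations with 50 nM CITCO as agonist.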

The nature of test [9]: qHTS assay to identify small molecule antagonists of the estrogen related receptor signaling pathway with the pleiotropic PPARgamma coactivator (PGC) from Tox21 10K library - cell viability counter screen (AID 1224840; active = well fitted cell-killing curve with a large enough effect in the repeat runs, not every such curve was filed as active; note: nearly all actives have a fitted effect of over 40% in size). The essentials: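 Multiplexed viability counter screen in the PGC/ERR cell line: cells treated with DMSO-dissolved compounds for 17.5 hours at 37 C, then viability measured as CellTiter-Fluor fluorescence.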

Test [10] has as its target Thyrotropin receptor (Homo sapiens) (UniProt P16473). Put plainly: qHTS assay to identify small molecule agonists of the thyroid stimulating hormone receptor (TSHR) signaling pathway (AID 1224843; calls by dose curve; note: nearly all actives have a fitted effect of over 45% in size). The essentials: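 A cell-based cAMP HTRF format was run in TSHR-transfected HEK293 cells, 800 per well. Treatment: 30 min, room temperature. Detection: 1 h with labelled cAMP and anti-cAMP cryptate. Concentration-response over 15 points, three replicates.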

A short description of test [11]: qHTS assay to identify small molecule agonists of the hypoxia (HIF-1) signaling pathway - cell viability counter screen (AID 1224844; calls by dose curve; note: nearly all actives have a fitted effect of over 50% in size). The essentials: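 Cytotoxicity was measured in parallel with the HRE-driven beta-lactamase readout: after 17 hrs of compound exposure at 37C, HRE-bla ME-180 cells received CellTiter-Glo and luminescence was recorded 30 min later.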

Test [12] is described as follows: qHTS assay to identify small molecule agonists of H2AX (AID 1224845; active = well fitted activation curve with a large enough effect in the signal ratio in the repeat runs, not every such curve was filed as active; the % refers to the signal ratio). The essentials:
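Phospho-H2AX Ser139 measured by HTRF (ex 320 nm; em 665 and 620 nm) after 24 hr antibody incubation. Compounds, 15 concentrations, 0.76% DMSO, were applied to CHO-K1 cells for 3hr at 37C before lysis.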

Test [13] can be described thus: qHTS assay to identify small molecule agonists of the hypoxia (HIF-1) signaling pathway (AID 1224846; active = well fitted activation curve with a large enough effect in the signal ratio in the repeat runs, not every such curve was filed as active; the % refers to the signal ratio). The essentials:
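Compounds from the Tox21 10K library, dissolved in DMSO, are tested for induction of a hypoxia response element–controlled beta-lactamase reporter in ME-180 cells. Exposure lasts 17 hrs at 37C after a 5 hr settling period, followed by CCF4-AM FRET substrate.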

A short description of test [14]: qHTS assay to identify small molecule agonists of H2AX - cell viability counter screen (AID 1224847; calls by dose curve;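 note: wild-type CHO-K1 cells; top concentration of the series differs between compounds; nearly all actives have a fitted effect of over 30% in size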). The gist of the method:
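Counter-screen for viability: CellTiter-Glo ATP luminescence read after 3 h compound treatment (15-point titration, 0.76% DMSO final) of CHO-K1 cells at 37C, with 30 min room-temperature reagent incubation.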

For test [15], the target named is Nuclear receptor subfamily 1 group I member 3 (Homo sapiens) (UniProt Q14994). Put plainly: qHTS assay to identify small molecule antagonists of the constitutive androstane receptor (CAR) signaling pathway (AID 1224838).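 Note: HepG2 cells stably expressing hCAR with CYP2B6 luciferase reporter stimulated by CITCO; nearly all actives have a fitted effect of over 40% in size.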 The essentials: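 Antagonist mode used CITCO at a final 50 nM to activate CAR in human hepatoma HepG2 cells carrying stable hCAR and a 2.2 kb CYP2B6 promoter-luciferase construct. Compounds were tested at 15 concentrations over 24 h, with luminescence as the end point.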

For test [16] the target is unchanged. Put plainly: qHTS assay to identify small molecule agonists of the constitutive androstane receptor (CAR) signaling pathway (AID 1224839). Note: nearly all actives have a fitted effect of over 15% in size. The essentials: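 Luminescent ONE-Glo read-out after 24 hr, 37 C exposure of double-stable HepG2-CYP2B6-hCAR reporter cells to a 15-point compound series, in the presence of 0.75 uM PK11195 (final).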
A short description of test [17]: qHTS assay to identify small molecule antagonists of the estrogen related receptor (ERR) signaling pathway from Tox21 library - cell viability counter screen (AID 1224834). Note: nearly all actives have a fitted effect of over 30% in size. The essentials:
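ERR cells, 2,000/well; 6 h settle at 37 C/5% CO2; pin-tool compound transfer in DMSO; 17.5 h at 37 C; CellTiter-Fluor, 30 min; fluorescence intensity.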

Test [18] is described as follows: qHTS assay to identify small molecule agonists of the estrogen related receptor signaling pathway with the pleiotropic PPARgamma coactivator (PGC) from Tox21 10K library (AID 1224842). Note: nearly all actives have a fitted effect of over 15% in size. The gist of the method: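 Luminescence from One-Glo (30 min, room temperature) measured after PGC/ERR cells had 18 h at 37 C with pinned compound (23 nL in DMSO). Cells had been seeded at 2,000 per well and pre-incubated 6 h.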

A short description of test [19]: qHTS assay to identify small molecule antagonists of the estrogen related receptor (ERR) signaling pathway from Tox21 library (AID 1224848). Note: nearly all actives have a fitted effect of over 50% in size. Note: potency is the fitted concentration of half-maximal effect. The gist of the method:
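ERR cell line, 2,000 cells/well. 6 h settle, then compound (DMSO) added; 18 h at 37 C; ONE-Glo luminescence after 30 min RT.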

A short description of test [20]: qHTS assay to identify small molecule antagonists of the estrogen related receptor signaling pathway with the pleiotropic PPARgamma coactivator (PGC) from Tox21 10K library (AID 1224841; call rule not given here). The essentials: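 Steps: plate 2,000 PGC/ERR cells per well; incubate 6 h at 37 C with 5% CO2; transfer compounds from DMSO stocks by pin tool; incubate 18 h at 37 C; add One-Glo; measure luminescence 30 min later.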

Sequence of Luciferin 4-monooxygenase (Photinus pyralis) (P08659 whole entry, looked up): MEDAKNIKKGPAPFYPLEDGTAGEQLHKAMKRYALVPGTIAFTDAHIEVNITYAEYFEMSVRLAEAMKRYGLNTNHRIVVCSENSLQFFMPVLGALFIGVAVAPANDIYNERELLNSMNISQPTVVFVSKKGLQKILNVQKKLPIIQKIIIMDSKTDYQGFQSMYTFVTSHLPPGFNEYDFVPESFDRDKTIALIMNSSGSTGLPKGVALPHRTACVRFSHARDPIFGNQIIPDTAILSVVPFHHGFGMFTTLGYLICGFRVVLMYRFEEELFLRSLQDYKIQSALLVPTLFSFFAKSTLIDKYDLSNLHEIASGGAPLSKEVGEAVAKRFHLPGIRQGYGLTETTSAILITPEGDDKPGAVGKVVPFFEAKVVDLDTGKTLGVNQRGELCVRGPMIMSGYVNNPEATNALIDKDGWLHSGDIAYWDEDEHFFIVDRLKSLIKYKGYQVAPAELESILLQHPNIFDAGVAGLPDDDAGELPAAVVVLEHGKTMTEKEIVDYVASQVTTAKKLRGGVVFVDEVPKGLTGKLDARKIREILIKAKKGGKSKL
Sequence of Nuclear receptor subfamily 1 group I member 3 (Homo sapiens) (Q14994 whole entry, looked up): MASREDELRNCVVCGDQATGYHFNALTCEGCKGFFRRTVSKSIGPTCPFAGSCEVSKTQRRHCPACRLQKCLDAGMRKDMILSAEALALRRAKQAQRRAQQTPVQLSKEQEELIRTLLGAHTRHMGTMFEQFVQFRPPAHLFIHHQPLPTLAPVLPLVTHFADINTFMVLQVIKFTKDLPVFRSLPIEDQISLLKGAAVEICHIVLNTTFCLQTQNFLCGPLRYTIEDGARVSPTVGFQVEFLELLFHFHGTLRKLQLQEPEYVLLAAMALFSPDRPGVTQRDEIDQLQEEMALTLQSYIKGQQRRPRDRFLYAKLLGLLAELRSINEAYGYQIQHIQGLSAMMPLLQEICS
Sequence of Retinoic acid receptor RXR-alpha (Homo sapiens) (P19793 whole entry, looked up): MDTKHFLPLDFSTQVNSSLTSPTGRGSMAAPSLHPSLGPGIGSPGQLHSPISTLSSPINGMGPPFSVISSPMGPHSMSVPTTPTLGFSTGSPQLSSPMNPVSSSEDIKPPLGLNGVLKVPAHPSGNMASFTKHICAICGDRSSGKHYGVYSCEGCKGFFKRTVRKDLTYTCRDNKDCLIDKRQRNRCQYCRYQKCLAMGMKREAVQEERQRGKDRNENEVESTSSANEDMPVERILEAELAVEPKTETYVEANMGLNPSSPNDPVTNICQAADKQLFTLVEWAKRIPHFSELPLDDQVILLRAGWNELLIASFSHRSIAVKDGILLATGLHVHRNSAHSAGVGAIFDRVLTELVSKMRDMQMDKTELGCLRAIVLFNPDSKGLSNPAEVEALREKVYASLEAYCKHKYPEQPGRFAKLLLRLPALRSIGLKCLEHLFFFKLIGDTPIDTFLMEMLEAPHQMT
Sequence of Thyrotropin receptor (Homo sapiens) (P16473 whole entry, looked up): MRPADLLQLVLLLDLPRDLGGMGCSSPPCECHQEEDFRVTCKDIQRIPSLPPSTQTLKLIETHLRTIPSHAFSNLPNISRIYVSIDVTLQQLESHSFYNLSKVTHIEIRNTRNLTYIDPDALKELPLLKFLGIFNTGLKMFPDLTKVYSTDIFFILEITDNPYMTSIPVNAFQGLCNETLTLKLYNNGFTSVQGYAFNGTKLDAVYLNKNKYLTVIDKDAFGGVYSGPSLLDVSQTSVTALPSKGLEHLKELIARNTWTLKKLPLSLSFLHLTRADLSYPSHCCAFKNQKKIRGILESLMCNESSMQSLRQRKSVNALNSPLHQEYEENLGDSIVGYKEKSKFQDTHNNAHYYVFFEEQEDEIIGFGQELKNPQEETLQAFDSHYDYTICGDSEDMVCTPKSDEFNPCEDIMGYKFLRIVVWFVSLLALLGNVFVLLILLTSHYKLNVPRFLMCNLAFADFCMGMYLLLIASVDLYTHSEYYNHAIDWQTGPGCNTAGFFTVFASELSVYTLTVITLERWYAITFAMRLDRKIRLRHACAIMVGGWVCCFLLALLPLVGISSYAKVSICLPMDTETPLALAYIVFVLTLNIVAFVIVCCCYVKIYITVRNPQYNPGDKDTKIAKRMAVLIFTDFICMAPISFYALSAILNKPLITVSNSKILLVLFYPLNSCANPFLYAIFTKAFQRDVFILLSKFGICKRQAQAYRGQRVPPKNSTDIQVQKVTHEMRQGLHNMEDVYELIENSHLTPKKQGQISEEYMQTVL

Regarding `CCOC(=O)OCC/C(SC(=O)OCC)=C(\C)N(C=O)Cc1cnc(C)nc1N`, the Potency entry in [1], in test [4], in test [5], in [6], in [8] and in test [14] was “inactive” in each case. Further, the outcome in test [2], in test [3], in test [7], in test [9], in [10] and in [11] was inactive. Also, the call in test [12] and in test [13] was inactive.
For the compound `CC(C)(C)c1ccc(C=O)cc1`, the Potency result in test [1], in test [4], in test [5], in test [8], in test [15] and in test [16] was “inactive” in each case. The Potency result in test [14] is “inactive”. Further, the result in test [2], in test [3], in test [9], in test [10], in test [11] and in test [12] was inactive. Besides, the compound was classed as inactive in test [13].
Consider `Cc1nc2n(c(=O)c1CCN1CCC(C(=O)c3ccc(F)cc3)CC1)CCS2`, for which the Potency entry in test [1], in [5], in test [17], in test [6], in test [8] and in test [14] was “inactive” each time. Also, the compound was called inactive in [2], in test [3], in test [7], in test [9], in test [18] and in [10]. Further, the call in test [11], in test [12] and in [13] was inactive. Besides, the Potency in test [19] was 11.9 µM (active).
Regarding `CCN(CCO)c1cccc(C)c1`, the Potency entry in test [1], in [4], in [5], in [17], in test [8] and in [15] was “inactive” each time. In addition, in test [19], the Potency result was “inactive”. In addition, the compound was called inactive in test [2], in [3], in [9], in test [18], in test [10] and in test [11]. Further, the call in [12] and in test [13] was inactive.
`Nc1ccc(C(=O)OCC(O)CO)cc1` (stereo unspecified): the Potency result in test [1], in test [5], in test [17], in test [6], in [8] and in test [16] was “inactive” each time. Further, the Potency result in [14] and in [19] was “inactive” in each case. Moreover, the compound was classed as inactive in test [2], in test [3], in test [7], in test [18], in test [10] and in test [11]. Besides, the compound was classed as inactive in [12] and in [13].
Regarding `CCCCCCCCCCCCCCCC(=O)NCCO`, the Potency entry in test [1], in [5], in [17], in test [6], in [8] and in test [15] was “inactive” throughout. Further, the Potency result in test [20], in test [14] and in test [19] was “inactive” in each case. Besides, the compound was called inactive in test [2], in [3], in test [7], in [9], in test [18] and in [10]. The compound was called inactive in test [11] and in test [12].
Consider `CCCCCCCC/C=C\CCCCCCCC(=O)OC[C@@H](O)[C@H]1OC[C@H](O)[C@H]1O`, for which the Potency result in [1], in [5], in [17], in test [6], in test [8] and in test [14] was “inactive” each time. For the same compound, the call in test [2], in test [3], in test [7], in [9], in test [10] and in [11] was inactive. Also, the call in [12] and in test [13] was inactive.
